Cruzain inh noDet: inhibitors of Trypanosoma cruzi cruzain without detergent | Potency, µM, without a hit: max response, negative = inhibition, most hits filed as inhibitors | P25779 | AID 1476 | purified cruzain, Z-FR-AMC fluorescence, no detergent | 2.3% of 200,000 active;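 further: plate controls were enzyme without inhibitor for no effect and buffer without enzyme for full effect; nearly all actives have a fitted effect of over 40% in size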
Target sequence (P25779 123-467 limits assumed): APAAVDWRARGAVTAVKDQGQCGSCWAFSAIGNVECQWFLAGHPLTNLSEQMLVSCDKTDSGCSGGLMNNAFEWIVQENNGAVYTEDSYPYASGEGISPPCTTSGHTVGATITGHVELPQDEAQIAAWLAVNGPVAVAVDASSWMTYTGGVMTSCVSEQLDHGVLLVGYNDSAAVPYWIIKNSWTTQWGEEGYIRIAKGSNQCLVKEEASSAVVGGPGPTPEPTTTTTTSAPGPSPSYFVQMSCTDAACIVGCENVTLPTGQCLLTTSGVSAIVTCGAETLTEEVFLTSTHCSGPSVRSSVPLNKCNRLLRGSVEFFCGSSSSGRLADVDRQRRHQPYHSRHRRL
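Purified cruzain at 1.5 nM, pre-incubated 15 min with compound at room temperature in 100 mM sodium acetate pH 5.5, 5 mM DTT, 0.00005% Triton X-100. Reaction started with 2 uM Z-FR-AMC; AMC fluorescence increase over 60 s gives rate.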
Cruzain inh Det: blocks cruzain activity in presence of Triton detergent | P25779 | purified cruzain, Z-FR-AMC fluorescence, 0.01% Triton | Potency, µM, for inactives: max response, negative = inhibition, actives largely listed as inhibitors | 0.43% of 200,000 active | AID 1478;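 further: plate controls were neutral wells for no effect and buffer without enzyme for full effect; nearly all actives have a fitted effect of over 40% in size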
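15 min RT preincubation of 1.5 nM cruzain with compound, then 2 uM Z-FR-AMC added; kinetic AMC fluorescence, 60 s delta. Triton X-100 0.01%, pH 5.5.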
Starred values were filed as active, the others as inactive; ? = inconclusive. This is a sample that favours compounds with a hit; in the whole collection about 2.5% have one here. The call rests on the fitted dose curve; in most records, active means well fitted curve in the direction sought with a large enough effect; inconclusive means small, poorly fitted or top-dose-only effect, or another doubt; inactive means no such curve, though single readings can be large; an effect the other way counts as inactive or inconclusive. Potency means the concentration at half of the fitted maximal effect.

SMILES | Cruzain inh noDet | Cruzain inh Det
Oc1cccc(NC(=S)Nc2ccc(SC(F)F)cc2)c1 | -2% | -5%
O=C(COc1ccccc1Cl)Nc1cc(-c2ccccc2F)nn1-c1ccccc1 | 3% | 4%
c1cc(-c2ccncc2)ccn1 | -5% | 1%
N[C@@H](Cc1cc(-c2ccc(Cl)cc2Cl)cc(CP(=O)(O)O)c1O)C(=O)O | 0% | 2%
C[C@H](NC(=O)[C@@H]1C[C@H]1[C@@H](NC(=O)OCc1ccccc1)c1ccccc1)c1ccccc1 | 16µM* | 1%
O=C1C=C(Nc2ccc(Cl)cc2)C(=O)N1c1ccc(Cl)cc1 | 6.3µM* | 1%
O=C(Nc1cccc(C(F)(F)F)c1)c1ccc2c(c1)nnn2C1CCCC1 | 1% | -6%
CC(C)OC(=O)/C(=C\C=C\c1ccccc1)NC(=O)c1ccccc1 | -9% | -12%
CC(=O)Oc1ccc(C(=O)[C@H]2[C@H]3C(=O)N(c4cccc5ccccc45)C(=O)[C@H]3[C@@H]3C=CC=NN32)cc1 | 23% | -6%
COC(=O)[C@@H](NC(=O)NCc1ccco1)C(C)C | -3% | -20%
Cc1c(O)nc(SCC(=O)Nc2ccc3c4c(cccc24)CC3)n(-c2ccccc2)c1=O | ? | -23%
Cn1c(=O)nc2n(Cc3ccccc3)c3ccccc3cc-2c1=O | -9% | ?
CN1/C(=C\C=Nc2ccccc2)C(C)(C)c2ccccc21 | -1% | -4%
C[C@H](C(=O)c1ccncc1)c1ccccn1 | ? | 4%
COc1ccc(C)cc1NC(=O)C(OC(=O)CNC(=O)c1cc(C)cc(C)c1)c1ccccc1 (stereo unspecified) | 20µM* | 8.9µM*
CCc1cccc(NC(=O)CC2Oc3ccc(C)cc3NC2=O)c1 (stereo unspecified) | 5% | 2%
CN(C)c1ncc2nc(-c3cccs3)c(=O)n(-c3ccccc3)c2n1 | -4% | 0%
CC1CCCN(CCC(=O)c2ccc(Br)cc2)C1 (stereo unspecified) | 5µM* | ?
O=C(NCc1cccc(Cl)c1)c1cccn1-c1nnc(N2CCCC2)s1 | -2% | 1%
COc1ccc(-c2csc(N3CCC(c4ccccc4)C3)n2)cc1 (stereo unspecified) | -6% | 2%
COc1cccc2c1Oc1ncccc1N(c1ccc(C(=O)NCc3cccc(C)c3)s1)C2 | -16% | -4%
Cc1[nH]c2ccccc2c1C(=O)CSc1ccccc1 | 2% | -5%
CCn1c(=N)c(C(=O)OC)cc2c(=O)n3ccccc3nc21 | -79% | 0.2µM*
O=C1c2ccccc2C(O)N1c1ccc(Cl)cc1 (stereo unspecified) | -27% | -2%
Cc1ccccc1OCc1nc(-c2ccc(-n3cccc3)cc2)no1 | ? | 0%
SMILES | Cruzain inh noDet | Cruzain inh Det
Cc1c(C(=O)NCc2ccc(N(C)C)cc2)oc2c1-c1nn(Cc3cccc(Cl)c3)cc1CC2 | -8% | -9%
O=C(Nc1ccc(Br)cc1)C1CCCN1S(=O)(=O)c1ccc(F)cc1 (stereo unspecified) | -5% | -7%
COc1ccc(C)cc1NC(=O)C(NS(=O)(=O)c1cccs1)c1ccccc1 (stereo unspecified) | -25% | -2%
COc1ccc(-c2cc(C(F)(F)F)nc(SCC(=O)Nc3sc4c(c3C#N)CCC4)n2)cc1 | 13µM* | -11%
CCCSc1nc2c(cnn2-c2ccc(F)cc2)c(=O)[nH]1 | 0% | -6%
CCc1ccccc1NC(=O)c1nnn(CC(=O)Nc2c(C)cc(C)cc2C)c1N | 32µM* | 0%
CC(C)(CN)SCc1ccccc1 | -1% | -6%
COc1ccc(NC(=O)CN2C(=O)CSc3ccc(S(=O)(=O)N(C)C)cc32)cc1Cl | ? | -3%
Cc1nc(C)c(CCNC(=O)c2ccccc2)s1 | ? | 28µM*
COc1ccc(Cl)cc1-c1nc(-c2ccc(Br)o2)no1 | 7.9µM* | 10%
CCc1ccc(NC(=O)CSc2nc3n[nH]c(C)c3c(=N)n2-c2cccc(OC)c2)cc1 | 13µM* | -12%
COc1ccc(-c2csc(Nc3cccnc3)n2)cc1OC | -9% | 2%
COc1ccc(C)cc1S(=O)(=O)Nc1ccc(F)cc1 | -3% | -2%
COc1ccccc1CN1CCC2(CC1)CCN(C(=O)c1ccncc1)CC2 | -1% | 5%
CC(=O)c1ccc(NC(=O)COC(=O)c2c3c(nc4ccccc24)/C(=C\c2cccs2)CCC3)cc1 | 7.9µM* | 5%
CC(C)n1cc(/C=C2/SC(=O)N(CC(=O)Nc3ccc4c(c3)OCO4)C2=O)c2ccccc21 | 10µM* | 2%
CC(C)[C@H](NC(=O)OC(C)(C)C)c1nnc(S(=O)(=O)Cc2c(F)cccc2Cl)o1 | 5µM* | 3.5µM*
CCOc1cc(/C=N/NC(N)=O)cc(Br)c1OCC(=O)Nc1cccc2ccccc12 | 6.3µM* | -3%
FC(F)(F)c1cccc(-c2ccc(-c3csnn3)o2)c1 | -2% | -7%
CC(C)[C@@H](CC(=O)N[C@@H]1CCCC[C@H]1C(=O)N[C@H](CC(=O)N[C@@H](CCC(=O)O)CC(=O)O)Cc1ccccc1)NC(=O)C[C@H](Cc1ccccc1)NC(=O)[C@@H]1CNCC[C@H]1N | 2% | -4%
Cc1ccc2c(=O)c(C(=O)c3cccc(Cl)c3)cn(CC(=O)NC3CCCCC3)c2n1 | -4% | 3%
O=c1n(Cc2ccc(Cl)cc2)c2sc3c(c2c2ncnn12)CCCC3 | 25µM* | -13%
COc1cccc(Cn2c(=O)cnc3cnc(OC)nc32)c1 | -3% | -3%
Cc1ccc(Cl)cc1NC(=O)CN(C)S(=O)(=O)c1ccc2c(c1)n(C)c(=O)c(=O)n2C | -3% | 0%
CCOc1ccc(C(=O)c2c(N)c(-c3nc(-c4ccc5c(c4)OCO5)cs3)c3ccccn23)cc1 | -19% | -2%
SMILES | Cruzain inh noDet | Cruzain inh Det
CCOc1cc(NC(=S)Nc2cccc(OC)c2)c(OCC)cc1NC(=O)c1ccc(C)cc1 | ? | -1%
Cc1nn(-c2ccccc2)c2sc(C(=O)Nc3cccc(Br)c3)cc12 | 20µM* | -2%
CCc1ccc(-c2c(C)sc(NC(=O)C3CCC3)c2C#N)cc1 | 16µM* | 0%
CCOC(=O)C1=C(N)n2c(s/c(=C/c3ccco3)c2=O)=C(C(=O)OC)C1c1ccco1 (stereo unspecified) | 13µM* | -2%
CCc1cccc(-n2c(=O)c3cccnc3n2CC(=O)Nc2ccc(OC)c(Cl)c2)c1 | 25µM* | -1%
CNC(=O)c1ccccc1NC(=O)c1c(O)c2c([nH]c1=O)CCCC2 | ? | -1%
C[C@H]1C(c2cccc(Cl)c2)=NN(c2ccccc2)[C@@H]1CO | ? | 0%
Cc1cccc(OCCCn2c(CCNC(=O)C(C)(C)C)nc3ccccc32)c1 | ? | -3%
COC(=O)c1sccc1S(=O)(=O)N(CC(=O)Nc1ccccc1F)c1ccccc1 | -3% | -4%
Nc1nc2ccccc2nc1N | 20µM* | -19%

Assay outcomes as filed in PubChem.
